Assay outcomes as filed in PubChem.
Hits are enriched below; roughly 2.8% of the tested compounds scored in any of these assays.
POLB inh = qHTS Assay for Inhibitors of DNA Polymerase Beta; P06746; Pol beta primer extension/strand displacement, fluorescence kinetic; Potency, µM (top dose mostly 114 µM), most hits filed as inhibitors; 340,000 tested, 1.3% active
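Reaction started by 50 nM substrate onto compound-treated Pol beta (10 nM, 15 min preincubation, room temperature); plates read at 0 min and 10 min. Normalized concentration-effect data fitted by four-parameter Hill equation.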
Pol kappa inh-1 = qHTS for Inhibitors of Polymerase Kappa | purified Pol kappa, fluorescent DNA synthesis assay, 10 min | Potency, µM (highest dose often 107 µM), most hits filed as inhibitors | 400,000 tested, 0.53% active
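Here, compound and 10 nM enzyme are combined for 15 min at room temperature; adding 50 nM substrate (final) starts DNA synthesis, tracked by fluorescence at 0 and 10 min against buffer-only wells.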
PI5P4Ka inh = qHTS for Inhibitors of phosphatidylinositol 5-phosphate 4-kinase (PI5P4K); AID 652105, 2013; 330,000 tested, 1.2% active; Phosphatidylinositol 5-phosphate 4-kinase type-2 alpha (Homo sapiens), P48426; max response, %; PI5P4Kalpha enzyme, ADP-Glo luminescence, 60 min; hits give low values; active means max response of -50% or lower; inconclusive means between -30% and -50%; inactive means -30% or higher; further: value at the top dose of about 77 µM
Target sequence (P48426 whole entry, looked up): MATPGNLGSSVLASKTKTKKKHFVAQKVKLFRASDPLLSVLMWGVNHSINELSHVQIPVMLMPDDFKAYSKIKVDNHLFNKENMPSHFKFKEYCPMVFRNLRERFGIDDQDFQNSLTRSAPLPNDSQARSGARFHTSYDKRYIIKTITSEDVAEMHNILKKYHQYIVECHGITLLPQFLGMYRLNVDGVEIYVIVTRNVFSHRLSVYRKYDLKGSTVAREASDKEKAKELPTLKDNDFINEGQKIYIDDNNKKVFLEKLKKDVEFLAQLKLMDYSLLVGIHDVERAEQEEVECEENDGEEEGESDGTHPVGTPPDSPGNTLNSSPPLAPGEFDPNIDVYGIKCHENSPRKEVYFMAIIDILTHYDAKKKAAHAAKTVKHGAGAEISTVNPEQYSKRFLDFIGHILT
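Human PI5P4Kalpha with substrate in 0.038 M HEPES pH 7.4, 0.28 mM EGTA, 0.1% CHAPS, 5% DMSO; reaction started with 5 microM ATP (final), 60 min at room temperature. ADP formed read by ADP-Glo luminescence.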
POLI inh = qHTS for Inhibitors of Polymerase Iota. DNA polymerase iota (Homo sapiens), Q9UNA4. Potency, µM (doses to about 115 µM), hits mostly inhibitors. Pol iota fluorescent replication assay, 10 min. AID 588590, 2011. 390,000 tested, 1% active
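Fluorescent replication assay read twice, at 0 min and 10 min after adding 50 nM (final) substrate. Enzyme (10 nM) and compounds were first incubated 15 min at room temperature; enzyme-free buffer wells were negative controls.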
Pol eta inh-1 = qHTS for Inhibitors of Polymerase Eta; 390,000 tested, 1.2% active; Potency, µM (titrated, usually from 114 µM), most hits filed as inhibitors; recombinant Pol eta, fluorescent DNA replication assay; AID 588591, 2011
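Pol eta (10 nM) was preincubated with compounds for 15 min at room temperature, after which fluorescent replication substrate (50 nM final) was added to start the reaction. Fluorescence was read kinetically at 0 and 10 min.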
PI4K2A inh = qHTS for small molecular inhibitors of PI4K2A; Phosphatidylinositol 4-kinase type 2-alpha (Homo sapiens), Q9BTU6; activity change, negative = inhibition, % at 76.9 µM; 420,000 tested, 0.13% active; purified PI4K2A, ADP-Glo luminescence, 1 h; hits give low values; in the data active means activity change below about -50%; inconclusive means mostly about -30% to -49%
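In this quantitative HTS, ADP production by PI4K2A was quantified luminescently after 1 h at ambient temperature; 100 microM adenosine served as plate-quality control.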
GALK inh confirm = Confirmation Assay for Inhibitors of Human Galactokinase (GALK); purified GALK, Kinase-Glo ATP depletion luminescence; 150 tested, 70% active; Potency, µM (highest dose often 115 µM), most hits filed as inhibitors; shares compounds with Pol eta inh-1; AID 2015, 2009
Redox cycling = Confirmatory Assay for Inhibitors of Human Galactokinase (GALK): Phenol-HRP redox assay counterscreen; 150 tested, 40% active; shares compounds with Pol eta inh-1; Potency, µM (doses to about 115 µM), usual class: inhibitors; Phenol red-HRP H2O2 redox cycling, absorbance 600 nm; AID 2035, 2009
HEK293 tox = Secondary Assay for Inhibitors of Human Galactokinase (GALK): HEK-293 Cell Viability Assay; HEK-293 viability, ATP luminescence (CellTiter-Glo), 24/48 h; shares compounds with Pol eta inh-1; 170 tested, 10% active; AID 2547, 2010; Potency, µM (series often up to 46.1 µM), most hits filed as inhibitors
Pol kappa inh-2 = qHTS for Inhibitors of Polymerase Kappa: Confirmatory Assay for Cherry-picked Compounds; shares compounds with Pol eta inh-1; purified Pol-kappa, fluorescent strand-displacement substrate; Potency, µM, actives largely listed as inhibitors; 920 tested, 76% active; AID 720501, 2013
Pol eta inh-2 = qHTS for Inhibitors of Polymerase Eta: Confirmatory Assay for Cherry-picked Compounds; shares compounds with Pol eta inh-1; Pol eta primer extension, TAMRA/BHQ fluorescence, 10 min; Potency, µM, actives largely listed as inhibitors; 2,600 tested, 64% active; AID 720502, 2013
Hits are given with their value; 0 = inactive; ? = inconclusive; - = not tested or not shown. Unless noted, the call rests on the fitted dose curve; in most records, active means well fitted curve in the direction sought with a large enough effect; inconclusive means small, poorly fitted or top-dose-only effect, or another doubt; inactive means no such curve, though single readings can be large; an effect the other way counts as inactive or inconclusive.

SMILES	POLB inh	Pol kappa inh-1	PI5P4Ka inh	POLI inh	Pol eta inh-1	PI4K2A inh	Pol eta inh-2	others
COc1cc(/C=C2/C(=O)c3cccc([N+](=O)[O-])c3C2=O)c(Br)cc1O	40µM	0	-60	25µM	25µM	0	48
CC(=O)Nc1ccc(NC(=O)C(C)OC(=O)/C(C#N)=C/c2ccc(N(C)C)cc2)cc1 (stereo not drawn)	-	0	0	?	?	0	-
Cc1ccc(/C=N/NC(=O)c2cccc(S(=O)(=O)Nc3ccccc3Cl)c2)o1	0	0	0	0	0	0	-
O=C(O)/C=C/C(=O)Nc1ccc(C2(c3ccc(NC(=O)/C=C/C(=O)O)cc3)c3ccccc3-c3ccccc32)cc1	50µM	0	-58	?	50µM	0	?
Cc1ccc(S(=O)(=O)/N=C2/NC(=O)/C(=C\c3ccccc3)S2)cc1	-	0	0	0	?	0	-
CC/C=C/[C@@H](c1ccccc1)[C@H](C)C(O)CC(=O)SC(C)(C)C (stereo partly drawn)	-	0	-	0	-	-	-
Cc1ccnc(NS(=O)(=O)c2ccc(NC(=O)c3ccc(N4C(=O)CCC4=O)cc3)cc2)n1	?	?	-64	?	8.9µM	0	67
Cc1ccc(S(=O)(=O)N2[C@@H](c3cccc(Cl)c3)C(C(=O)O)=CC[C@H]2c2ccc(Cl)cc2)cc1	-	0	0	0	?	0	-
COc1ccc(C2=NN(c3nc(-c4ccccc4)c(CC(=O)O)s3)C(c3ccco3)C2)cc1 (stereo not drawn)	22.4µM	?	?	?	28.2µM	0	?	Pol kappa inh-2=15
CC(C)S(=O)(=O)N1CCN(c2nc(-c3cccs3)nc3ccccc23)CC1	-	0	-	0	-	-	-
COc1ccc(/C=C/C(=O)NC(=S)Nc2ccc(S(=O)(=O)Nc3ccc(OC)nn3)cc2)cc1	0	0	?	0	56µM	0	?
CC1=C/C(=C\c2ccc(N(C)C)cc2)c2ccccc21	-	0	-	0	-	-	-
Cc1ccc(Cl)cc1N1CCN(C(=O)CN(c2ccccc2)S(=O)(=O)N(C)C)CC1	10µM	?	0	25µM	50µM	0	-	Pol kappa inh-2=?
COc1ccccc1NC(=O)C(=N\O)/C(C)=N/O	45µM	?	0	?	14µM	0	85
C#CCOCCOCCOCCNc1nc(N2CCN(C(=O)CCCCCCCCCCNC(=O)[C@@H](CCC(=O)O)n3cc(CCCCCN)nn3)CC2)nc(N2CCN(C(=O)CCCCCCCCCCNC(=O)[C@H]([C@@H](C)CC)n3cc(CCCCCN)nn3)CC2)n1	-	0	?	?	0	0	-
CCCCOC(=O)CSc1nc(N)c(C#N)c(-c2ccc(OC)cc2)c1C#N	0	0	0	0	0	0	-
COc1ccc(-c2ccc(CN3C(C)C(=O)N(Cc4cn(CCC5OCCO5)nn4)CCS3(=O)=O)cc2)cn1 (stereo not drawn)	-	-	0	-	0	0	-
Cc1ccc(S(=O)(=O)/N=C2/NC(=O)/C(=C/c3cc([N+](=O)[O-])ccc3O)S2)cc1	0	?	0	28.2µM	28.2µM	0	-	Pol kappa inh-2=?
CC(=O)CCc1c(C)nc2ccc(C(=O)O)cc2c1Cl	?	0	0	?	20µM	0	30
Nc1c(C=C2C=CC(=O)C=C2)c(=O)nc2sc(CC(=O)N3CCOCC3)nn12	0	0	0	0	?	0	75.7
COc1ccc(/C=C/C(=O)NC(=S)Nc2ccc(S(=O)(=O)Nc3cc(C)on3)cc2)cc1	0	0	?	?	?	0	-
CC(C)[C@@H](NC(=O)OC(C)(C)C)c1cc(C(=O)c2c(-c3ccccc3)[nH]c3ccccc23)c(N)s1	-	-	0	-	-	0	-
O=C(C1Cc2ccccc2CN1S(=O)(=O)c1ccc(F)cc1)N1CCOCC1 (stereo not drawn)	0	0	-	0	0	0	-
O=S(=O)(N[C@@H]1CCCC[C@H]1N1CCOCC1)c1ccc(Cl)cc1	-	-	-	-	-	0	-
Cc1cccc(CNc2ncnc3ccc(-c4ccoc4)cc23)c1	-	0	-	0	0	0	-	GALK inh confirm=?;Redox cycling=0;HEK293 tox=0
SMILES	POLB inh	Pol kappa inh-1	PI5P4Ka inh	POLI inh	Pol eta inh-1	PI4K2A inh	Pol eta inh-2	others
CS(=O)(=O)C1=NSC2=NC(=O)/C(=C\c3ccc(OS(=O)(=O)c4ccccc4)cc3)C(=N)N21	?	0	-62.5	0	50.1µM	0	-	GALK inh confirm=33.5µM;Redox cycling=0;HEK293 tox=0
NC(=O)/C(=C\c1ccco1)NC(=O)c1ccc(Br)o1	-	0	0	0	0	0	-
O=C(O)CNC(=O)CC1S/C(=N/N=C2/NC(=O)CS2)NC1=O (stereo not drawn)	0	0	?	?	44.7µM	0	-	Pol kappa inh-2=?
O=C(c1ccc2c(c1)N(Cc1cccc(F)c1)C(=O)c1ccccc1S2)N1CCCC1	40µM	0	-	79µM	79µM	0	?	Pol kappa inh-2=?
Cc1cnc2ccccc2c1/C=C/c1ccc(N)cc1	-	0	-	0	-	-	-
O=C(Nc1ccc(S(=O)(=O)Nc2ncccn2)cc1)C1=NN(c2ccccc2)C(=O)CC1	0	0	0	?	35µM	0	67
COc1nc(Oc2ccc(=O)n(-c3ccccc3)n2)nc(N(C)C)n1	0	0	-	0	0	0	-
COc1ccc(-c2ccc(CN3C(C)C(=O)N(Cc4cn(CCC5OCCO5)nn4)CCS3(=O)=O)cc2)cc1 (stereo not drawn)	-	-	?	-	28µM	0	?	Pol kappa inh-2=?
COC1=CC(=Cc2c(N)n3nc(CC(=O)N4CCOCC4)sc3nc2=O)C=C(OC)C1=O	?	79.4µM	-63.8	22.4µM	20µM	0	?
Cc1ccnc(NC(=O)COC(=O)c2ccc(F)cc2F)n1	0	0	0	?	45µM	0	?
O=C(O)c1cc(-c2ccc(/C=N/Nc3ccc([N+](=O)[O-])cn3)o2)ccc1Cl	?	0	-61.0	?	0	0	84.9	Pol kappa inh-2=75.2
Cn1nnnc1SCC(=O)Nc1nc2c(s1)CCCC2	0	0	-	0	0	0	-
